We go through 42 compounds from PubChem BioAssay (NCATS).

In experiment [1] the target is Aldehyde dehydrogenase, mitochondrial (Homo sapiens) (UniProt P05091). Briefly: qHTS for Inhibitors of the Aldehyde Dehydrogenase Family (ALDH2) Primary screen (AID 2061308).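 Note: plate controls were vehicle for no effect and reference inhibitor for full effect; nearly all actives have a fitted effect of over 55% in size.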 On the technique in general: Quantitative high-throughput screening tests each substance at several concentrations.
Experiment [2] has as its target Retinaldehyde dehydrogenase 3 (Homo sapiens) (UniProt P47895). As to the kind of experiment: qHTS for Inhibitors of the Aldehyde Dehydrogenase Family (ALDH1A3) Primary screen (AID 2061315).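 Note: plate controls were DMSO vehicle for no effect and reference inhibitor for full effect.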

Records with an inconclusive call do not appear. Values without a mark were called inactive. Active and inactive are the calls of the source. Calls come from the whole dose curve; as a rule, active = well fitted curve in the direction sought with a large enough effect; inconclusive = small, poorly fitted or top-dose-only effect, or another doubt; inactive = no such curve, though single readings can be large; an effect the other way counts as inactive or inconclusive.

With `COc1cccc(C2C(C#N)=C(NC(=O)CCc3ccccc3)Oc3ccc4ccccc4c32)c1` (centres undefined), the Potency entry in experiment [1] and in experiment [2] was “inactive” each time.
Consider `COC1CC(O[C@H]2CC[C@@]3(C)C(=CC[C@]4(O)C3[C@H](OC(C)=O)[C@@H](OC(=O)c3ccccc3)[C@]3(C)[C@@H](C(C)=O)CC[C@@]34O)C2)OC(C)C1OC1CC(OC)C(OC2CC(OC)C(OC3OC(C)C(OC4OC(CO)C(O)C(O)C4O)C(OC)C3O)C(C)O2)C(C)O1` (some centres undefined), for which the activity change, negative = inhibition was 8.46% [at 11.2 µM] in experiment [1] and 2.23% [at 11.2 µM] in experiment [2].
As to `Cc1cnc(-c2ccccc2C(C)C)nc1N(C)Cc1ccc(-c2cccnc2)cc1`, the Potency entry in experiment [1] and in experiment [2] was “inactive” each time.
As to `Cc1ccc(OCCn2c(CCNC(=O)C3CCOCC3)nc3ccccc32)cc1`, the Potency entry in experiment [1] and in experiment [2] was “inactive” in each case.
On to `COc1cccc(CNc2ccc([S+](=O)([O-])Nc3ccccc3)cc2)c1Cl`, for which the Potency result in experiment [1] and in experiment [2] was “inactive” in each case.
As to `O=C(Nc1nc(-c2ccccc2)cs1)c1ccncc1NS(=O)(=O)c1ccc(F)cc1Cl`, the Potency result in experiment [1] and in experiment [2] was “inactive” in each case.
For the compound `Cn1nnnc1Sc1ncnc2scc(-c3cccc(C(F)(F)F)c3)c12`, the Potency entry in experiment [1] and in experiment [2] was “inactive” throughout.
On to `CC(=O)Nc1ccc(-c2nc3ccccc3s2)cc1`, for which the Potency entry in experiment [1] and in experiment [2] was “inactive” in each case.
`Cc1ccc(S(=O)(=O)Nc2cnccc2C(=O)Nc2nc(-c3ccc(Cl)c(Cl)c3)cs2)cc1`: the Potency result in experiment [1] and in experiment [2] was “inactive” in each case.
Turning to `Cc1ccc(NS(=O)(=O)c2ccc3c(c2)CCC(C)(C)O3)cc1C`, the Potency entry in experiment [1] and in experiment [2] was “inactive” throughout.
In the case of `O=[N+]([O-])c1cccc(CNc2ccc(S(=O)(=O)Nc3nccs3)cc2)c1O`, the Potency entry in experiment [1] and in experiment [2] was “inactive” each time.
With `O=C(OCC#CCSc1nnc(-c2cccc3ccccc23)o1)c1ccc(C(F)(F)F)cc1`, the Potency result in experiment [1] and in experiment [2] was “inactive” throughout.
With `O=C(O)c1ccc(-c2noc(-c3cccc(Cl)c3)n2)cc1`, the Potency entry in experiment [1] and in experiment [2] was “inactive” in each case.
Consider `NS(=O)(=O)c1ccc(Cc2c(-c3cccc(-c4ccccc4)c3)nn(-c3nc(C(=O)O)cs3)c2C2CC2)cc1`, for which the Potency entry in experiment [1] and in experiment [2] was “inactive” in each case.
As to `CC(C)Oc1cccc(-c2csc(N3CCC(C(N)=O)CC3)n2)c1`, the Potency result in experiment [1] and in experiment [2] was “inactive” in each case.
Consider `O=C(Nc1ccccc1)C1CCN(c2ncc(-c3ccc4c(c3)OCCCO4)s2)CC1`, for which the Potency result in experiment [1] and in experiment [2] was “inactive” throughout.
`O=C(Nc1nc(Nc2cc(F)cc(F)c2)nc(NC2CCCC2)n1)OCc1ccccc1`: the Potency entry in experiment [1] and in experiment [2] was “inactive” each time.
Consider `Cc1ccc(NC(=O)CSc2nnc(-c3cccc([S+](=O)([O-])N4CCCC4)c3)n2-c2c(C)cccc2C)cc1`, for which the Potency entry in experiment [1] and in experiment [2] was “inactive” each time.
In the case of `CCN(CC)CCCn1c(-c2ccccc2)nc2c(N(CCOC)CCOC)nc(C)nc21`, the Potency entry in experiment [1] and in experiment [2] was “inactive” throughout.
For the compound `CCC(CC)C(=O)NCCc1nc2ccccc2n1CCOc1ccc(C)cc1`, the Potency result in experiment [1] and in experiment [2] was “inactive” in each case.
Turning to `Cc1ccc(S(=O)(=O)NCC(=O)Nc2nc(-c3ccccc3)cs2)cc1`, the Potency result in experiment [1] and in experiment [2] was “inactive” throughout.
On to `CCN1CCCC1Cn1c(-c2ccccc2)nc2c(NC3CCCCC3)nc(C)nc21` (centres undefined), for which the Potency entry in experiment [1] and in experiment [2] was “inactive” in each case.
Take `O=C(NNC(=O)c1cc2ccccc2[nH]1)OCc1ccccc1`: the Potency result in experiment [1] and in experiment [2] was “inactive” throughout.
For the compound `O=C(Nc1ccc(-c2ccccc2)cc1)Nc1nnc(-c2ccncc2)s1`, the Potency entry in experiment [1] and in experiment [2] was “inactive” in each case.
As for `Cc1ccc(OCCn2c(CCNC(=O)OC(C)(C)C)nc3ccccc32)cc1`, the Potency entry in experiment [1] and in experiment [2] was “inactive” throughout.
For the compound `COc1ccc(C2Nc3ccccc3C(=O)N2Cc2ccncc2)cc1COc1c(C)cc(NC(C)=O)cc1C` (centres undefined), the Potency result in experiment [1] and in experiment [2] was “inactive” each time.
As to `c1cc(NC2CCNCC2)nc(-c2cnc3ccccn23)c1`, the Potency entry in experiment [1] and in experiment [2] was “inactive” throughout.
As to `CC(=O)Nc1ccc(Cl)cc1C(=O)c1ccc[nH]1`, the Potency entry in experiment [1] and in experiment [2] was “inactive” each time.
Consider `Fc1ccc(Nc2nc(-c3ccncc3)nc3ccccc23)cc1F`, for which the Potency entry in experiment [1] and in experiment [2] was “inactive” throughout.
As for `Oc1cccc2cc(Nc3ccccc3)cnc12`, the Potency entry in experiment [1] and in experiment [2] was “inactive” throughout.
Regarding `c1ccc(-n2cc(-c3nnc4n3CCCCC4)c3ccccc32)cc1`, the Potency result in experiment [1] and in experiment [2] was “inactive” in each case.
In the case of `O=C(Nc1ncc(Cc2ccc(C(F)(F)F)cc2)s1)c1cnc(-c2ccccc2)[nH]1`, the Potency entry in experiment [1] and in experiment [2] was “inactive” each time.
For `O=C(Cc1ccccc1)Nc1ncnc2c1C(c1ccccc1)c1c(ccc3ccccc13)O2` (centres undefined), the Potency entry in experiment [1] and in experiment [2] was “inactive” throughout.
Take `Cc1ccc(-c2cc(C(=O)Nc3ccc(-c4nn[nH]n4)cc3)c3ccccc3n2)cc1C`: the Potency entry in experiment [1] and in experiment [2] was “inactive” each time.
`CCCn1c(C)nc2c(N(CCOC)CCOC)nc(C)nc21`: the Potency entry in experiment [1] and in experiment [2] was “inactive” in each case.
`Fc1cnc(-c2ccccc2C(F)F)nc1NCc1ccc(-c2ccn[nH]2)cc1`: the Potency result in experiment [1] and in experiment [2] was “inactive” throughout.
As for `Cc1ccc(OCCn2c(CCNC(=O)N3CCCCC3)nc3ccccc32)cc1`, the Potency result in experiment [1] and in experiment [2] was “inactive” in each case.
Take `O=C(Nc1ccc(-c2nc3ccccc3[nH]2)cc1)c1ccc2sccc2c1`: the Potency result in experiment [1] and in experiment [2] was “inactive” each time.
As for `O=c1c2ccccc2nc2sc(Nc3ccc4c(c3)CCC4)nn12`, the Potency entry in experiment [1] and in experiment [2] was “inactive” each time.
Take `COc1ccccc1-c1nnc(SCC#CCOC(=O)c2ccc(F)cc2)o1`: the Potency result in experiment [1] and in experiment [2] was “inactive” each time.
For the compound `O=C(O)C1C2C(=O)N(c3ccccc3)C[C@@]23C=C[C@@H]1O3` (some centres undefined), the Potency entry in experiment [1] and in experiment [2] was “inactive” in each case.
Consider `O=C(c1ccc2c(c1)ncn2-c1ccc(Cl)cc1)N1CCCCC1`, for which the Potency result in experiment [1] and in experiment [2] was “inactive” in each case.
